# Assay results published in PubChem BioAssay (Tox21).
# Records with an inconclusive call do not appear. Active and inactive are the calls of the source. Calls come from the whole dose curve; as a rule, active = well fitted activation curve with a large enough effect in the repeat runs; inconclusive = weak or mixed curves; inactive = no such curve, though single readings can be large or run the other way.
# Assay: qHTS assay for small molecules that induce genotoxicity in human embryonic kidney cells expressing luciferase-tagged ATAD5 (AID 651632); note: nearly all actives have a fitted effect of over 15% in size
# Conditions: HEK293T ATAD5-luciferase induction, 16 h; series mostly up to 83.3 µM; activation: at the top concentration
# Source text: U.S. Tox21 Program National Center for Advancing Translational Sciences [NCATS] NIH Chemical Genomics Center [NCGC] U.S. Environmental Protection Agency [EPA] National Institutes of Environmental Health Sciences [NIEHS] National Toxicology Program [NTP] U.S. Food and Drug Administration [FDA] Tox21 Assay Overview: As cancer cells divide rapidly and during every cell division they need to duplicate their genome by DNA replication. The failure to do so results in the cancer cell death. Based on this concept, many chemotherapeutic agents were developed but have limitations such as low efficacy and severe side effects etc. A new cell based assay was developed to find the compounds that effectively block DNA replication either by directly damaging DNA or by inhibiting other cellular mechanisms. Enhanced Level of Genome Instability Gene 1 (ELG1; human ATAD5) protein levels increase in response to various types of DNA damage. Using a luciferase reporter-gene tagged with ATAD5, a cell-based assay [developed by Kyungjae Myung, NHGRI, NIH] was used to measure the induction of ATAD5 in human embryonic kidney cells (HEK293T). So, increase in luciferase activity can be used to identify the compounds that cause genetic stress.
# Tox21 Assay Protocol Summary: For genotoxicity screening, 2,000 cells in 5 uL/well were dispensed into white, solid-bottom 1536-well plates using a Multidrop Combi (Thermo Scientific) dispenser. Following transfer of 23 nL compound or DMSO vehicle by a pin tool, the plates were incubated 16 hr at 37C and 5% CO2. 5 ul Amplite (AAT Bioquest, Inc.) was then added to each plate and following 30 min incubation at room temperature, luciferase activity was quantified on a ViewLux CCD-based plate reader.
# % is set by controls: 0 for no effect and ±100 for the full control effect.
row,Compound,activation
1,CCCCCCCCS(=O)(=O)O,2.69% [at 95.3 µM] (inactive)
2,CC(O)C(CO)C(C)O (stereo not given),2.72% [at 95.3 µM] (inactive)
3,COC(=O)C(c1ccccc1Cl)N1CCc2sccc2C1 (stereo not given),-2.45% (inactive)
4,NNC(=O)CCCCC(=O)NN,-0.418% (inactive)
5,O=C(OOC(=O)c1ccccc1)c1ccccc1,-2.9% (inactive)
6,CC(C)C(C)C,-2.92% (inactive)
7,C[C@@H](CN1CC(=O)NC(=O)C1)N1CC(=O)NC(=O)C1,0.845% (inactive)
8,CSC(=O)c1cccc2nnsc12,-0.63% (inactive)
9,O=C(O)CCCCCCCCCC(=O)O,7.45% (inactive)
10,CCOC(=O)COc1ccc2c(C)c(CCN(CC)CC)c(=O)oc2c1Cl,0.577% (inactive)
11,Cc1ccc(Br)cc1,-0.318% (inactive)
12,NNC(=O)OCc1ccccc1,5.54% (inactive)
13,CC(C)C[P+](C)(CC(C)C)CC(C)C,2.2% [at 95.3 µM] (inactive)
14,Cc1cc(N)no1,1.67% [at 95.3 µM] (inactive)
15,CC1(C)C(=O)C(C)(C)C1=O,1.07% (inactive)
16,C=CC(C)(CCC=C(C)C)OC(=O)C(C)C (stereo not given),0.741% (inactive)
17,C/C(Cl)=C/CCl,1.05% [at 95.3 µM] (inactive)
18,CC(=O)OC1CCC(C(C)(C)C)CC1 (stereo not given),-0.797% (inactive)
19,CCc1ccc(CC)cc1,2.88% [at 95.3 µM] (inactive)
20,COc1ccc(Cl)cc1C,1.03% [at 95.3 µM] (inactive)

row,Compound,activation
1,C=CC(=O)OCCOCCOCC,-2.62% (inactive)
2,O=C[C@@H](O)[C@H](O)[C@H](O)CO,-0.816% (inactive)
3,CCO[Si](CC(C)C)(OCC)OCC,-1.68% (inactive)
4,CCCCCCCCCCCCCCCC/C=C/C1CC(=O)OC1=O (stereo not given),4.22% (inactive)
5,CCC(C)c1nccnc1OC (stereo not given),0.758% (inactive)
6,Cc1cc(O)c(Cl)cc1C,-0.339% (inactive)
7,CCCCCC(CC)OC(=O)CCCOc1ccc(Cl)cc1Cl (stereo not given),0.829% (inactive)
8,CCCCCCCCCCCC(C)=O,1.83% (inactive)
9,CCC(=O)OCCOc1ccccc1,-0.615% (inactive)
10,C=C(C)C(=O)OCCOC1CC2CC1C1C=CCC21 (stereo not given),1.98% [at 95.3 µM] (inactive)
11,Cc1ccccc1C#N,0.523% (inactive)
12,CCN(CC)CC,-0.999% [at 95.3 µM] (inactive)
13,CCCCCCCOC(C)=O,4.69% (inactive)
14,CCCCCCCCCCCBr,1.58% (inactive)
15,C=COCCCCO,1.24% (inactive)
16,CC(C)(C)C(=O)CC(=O)C(C)(C)C,2.06% [at 95.3 µM] (inactive)
17,Cc1cc(C)c(C)c(C)c1,3.26% (inactive)
18,C/C=C(\C)C(=O)OC/C=C(\C)CCC=C(C)C,-1.02% (inactive)
19,Cc1nnc(C(=O)NC(C)(C)c2nc(C(=O)NCc3ccc(F)cc3)c(O)c(=O)n2C)o1,3.78% (inactive)
20,CCCCc1ccc(Cl)cc1,0.93% (inactive)
